# Values joined by “and” are separate entries in the source; they are usually repeats but may differ in a detail not shown here. Equal values may be shown once. Inconclusive results are not listed. Some structures have more than one record in an assay (separate samples or runs), and their calls can disagree. Active and inactive are the calls of the source. The calls were made as follows, unless noted: active = hit-call score of the fitted dose curve at least 0.9, where 1 is the maximum; inactive = score below 0.9.
# Key:
# [1] = CCTE_Shafer_MEA_dev_burst_rate: CCTE's Neural Network Formation Assay for Burst Rate, Shafer Lab (AID 2284042);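 as to AC50: potency for loss of burst rate below DMSO control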
# Procedure, shortened: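 Cells plated, treated day 0; recorded DIV 5, 7, 9, 12; fed and re-treated DIV 5, 9. Endpoint: bursts per recording time, active-electrode well mean, trapezoidal AUC, fitted in decreasing direction against DMSO baseline.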
# [2] = CCTE_Shafer_MEA_dev_burst_duration_mean: CCTE's Neural Network Formation Assay for Mean Burst Duration, Shafer Lab (AID 2284045);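 as to AC50: curve fitted for loss meaning shorter burst duration than DMSO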
# Procedure, shortened: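 Network-formation assay in primary rat cortical neurons; treatment spans twelve days of development. Mean burst duration per well is integrated by trapezoidal AUC and fitted in the loss-of-signal direction against DMSO baseline.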
# [3] = CCTE_Shafer_MEA_dev_interburst_interval_mean: CCTE's Neural Network Formation Assay for Mean Interburst Interval, Shafer Lab (AID 2284046);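 also: well-mean interburst interval of bursting electrodes as AUC over four recording days; curve fitted for decrease in interburst interval relative to DMSO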
# Procedure, shortened: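 Developing rat cortical networks on 48-well MEAs receive compound from the day of plating. Burst intervals from each active electrode are averaged per well, and AUC over the recording days is fitted in the negative direction against DMSO.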
# [4] = CCTE_Shafer_MEA_dev_network_spike_number: CCTE's Neural Network Formation Assay for Number of Network Spikes, Shafer Lab (AID 2284048);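 also: synchronized bursts across electrodes counted on days 5 7 9 12 and integrated as AUC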;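 as to AC50: fit as a loss of signal meaning fewer network spikes than DMSO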
# Procedure, shortened: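 Extracellular recordings from 16-electrode wells track network formation in rat cortical cultures under continuous treatment from plating. The endpoint is network spike number, expressed as AUC across DIV 5–12 relative to DMSO vehicle.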
# [5] = CCTE_Shafer_MEA_dev_network_spike_peak: CCTE's Neural Network Formation Assay for Mean Number of Electrodes in Network Spike, Shafer Lab (AID 2284049);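 as to AC50: fitted for loss of signal meaning fewer electrodes in network spikes than DMSO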
# Procedure, shortened: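 Continuous 12-day exposure of rat cortical cultures, starting at plating, on MEA plates. Endpoint: electrodes participating in network-spike peaks, AUC across DIV 5–12, DMSO as negative control.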
# [6] = CCTE_Shafer_MEA_dev_spike_duration_mean: CCTE's Neural Network Formation Assay for Mean Spike Duration, Shafer Lab (AID 2284051);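 also: mean network spike duration pooled as area under curve over DIV 5 to 12 recordings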;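 as to AC50: potency for a decrease in mean network spike duration versus DMSO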
# Procedure, shortened: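 Readout is the average length of network spikes, clustered firing across electrodes, summed over DIV 5, 7, 9 and 12 as area under the curve. Neurons from rat cortex developed networks on MEA plates under continuous 12-day exposure.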
# [7] = CCTE_Shafer_MEA_dev_network_spike_duration_std: CCTE's Neural Network Formation Assay for Standard Deviation of Network Spike Duration, Shafer Lab (AID 2284052);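 also: area under curve of spike duration SD across recording days 5 to 12; hits are decreases in network spike duration SD versus DMSO vehicle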
# Procedure, shortened: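 Read-out is the trapezoidal area-under-the-curve across recordings made on days 5, 7, 9 and 12, fitted in the negative direction against DMSO baseline. Neurons were primary rat cortical cells treated from day 0, with treatment renewed at each feed.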
# [8] = CCTE_Shafer_MEA_dev_per_network_spike_spike_number_mean: CCTE's Neural Network Formation Assay for Mean Number of Spikes in a Network Spike, Shafer Lab (AID 2284053)
# Procedure, shortened: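 Continuous twelve-day exposure of developing rat cortical networks grown over 16 microelectrodes per well; spontaneous firing is captured at four time points, and the per-network-spike spike number is integrated over development by trapezoidal AUC.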
# [9] = CCTE_Shafer_MEA_dev_per_network_spike_spike_percent: CCTE's Neural Network Formation Assay for Percent of Spikes in a Network Spike, Shafer Lab (AID 2284054)
# Procedure, shortened: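 Developing networks of rat cortical neurons are dosed at day 0 and recorded extracellularly four times up to day 12. The endpoint is the area under the curve of percent spikes in network spikes, fitted in the negative direction relative to DMSO.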
# [10] = CCTE_Shafer_MEA_dev_correlation_coefficient_mean: CCTE's Neural Network Formation Assay for Mean Correlation Coefficient, Shafer Lab (AID 2284093);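 as to AC50: well mean pairwise spike train correlation integrated as AUC over recording days 5 to 12; potency fitted for loss of correlation relative to DMSO vehicle wells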
# Procedure, shortened: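 Read-out: well-mean correlation coefficient of spike trains between electrode pairs, collapsed over four recording days as trapezoidal area-under-the-curve. Developing rat cortical neuron networks grown on MEAs received test chemical continuously from plating.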
# DIO2 (gene 1734) = experiment: CCTE_GLTED_hDIO2: CCTE's human Deiodinase 2 (DIO2) Inhibition Assay, Great Lakes Toxicology and Ecology Division (GLTED) Lab (AID 2284050; active = hit-call score of the fitted dose curve at least 0.9, where 1 is the maximum)
# Procedure, shortened: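 Triplicate cell-free incubations (3 h) of human DIO2 with chemical preceded colorimetric Sandell-Kolthoff quantitation of liberated iodide; DMSO served as negative control for curve fitting.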
# DIO3 (gene 1735) = experiment: CCTE_GLTED_hDIO3: CCTE's human Deiodinase 3 (DIO3) Inhibition Assay, Great Lakes Toxicology and Ecology Division (GLTED) Lab (AID 2284055; active = hit-call score of the fitted dose curve at least 0.9, where 1 is the maximum;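 as to AC50: potency is for inhibition seen as loss of released iodide signal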)
# Procedure, shortened: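 Steps: incubate adenovirus-produced hDIO3 with chemical for 3 hours; detect freed iodide via cerium-arsenic Sandell-Kolthoff colorimetry; compare with DMSO baseline.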
# [11] = CCTE_Shafer_MEA_acute_LDH: CCTE's Lactate Dehydrogenase Assay for Cytotoxicity in the Neural Acute Assay, Shafer Lab (AID 2284086; active = hit-call score of the fitted dose curve at least 0.9, where 1 is the maximum;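 also: active means LDH release rises above DMSO vehicle level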)
# Procedure, shortened: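 Cytotoxicity readout: spectrophotometric LDH activity in supernatant of rat primary cortical neurons, post-plating day 13 or 15, sampled after 40 min compound exposure; signal gain relative to DMSO baseline.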
# [12] = CCTE_Shafer_MEA_dev_bursting_electrodes_number: CCTE's Neural Network Formation Assay for Number of Bursting Electrodes, Shafer Lab (AID 2284043; active = hit-call score of the fitted dose curve at least 0.9, where 1 is the maximum;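 also: potency is for loss of bursting electrodes relative to DMSO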)
# Procedure, shortened: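 Counted: electrodes with burst rate ≥1 per 2 min in each well. Cells: primary rat cortex, 1.5 x 10^5/well, on 16-electrode MEA wells. Exposure: DIV 0–12, compound renewed DIV 5 and 9. Recording days 5, 7, 9, 12; AUC vs DMSO baseline.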
# [13] = CCTE_Shafer_MEA_dev_LDH: CCTE's Lactate Dehydrogenase Assay for Cytotoxicity in the Neural Network Formation Assay, Shafer Lab (AID 2284068; active = hit-call score of the fitted dose curve at least 0.9, where 1 is the maximum;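 also: exposure for twelve days from plating with re-dosing on DIV 5 and 9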)
# Procedure, shortened: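 Cytotoxicity companion to network-formation recordings: rat cortical neurons received compound over 12 days of development, re-dosed at DIV 5 and 9 feeds. Viability was inferred from LDH enzyme activity relative to DMSO.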
# [14] = CCTE_Shafer_MEA_dev_AB: CCTE's Alamar Blue Assay for Cytotoxicity in the Neural Network Formation Assay, Shafer Lab (AID 2284083; active = hit-call score of the fitted dose curve at least 0.9, where 1 is the maximum;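 also: resazurin reduction fluorescence as viability of cultured neurons; twelve days of exposure from plating with re-dosing on DIV 5 and 9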)
# Procedure, shortened: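 Fluorescent resazurin reduction serves as the viability read-out, with DMSO as negative control and baseline. Cells were primary rat cortical neurons grown on MEA plates and dosed from day 0 to day 12, treatment renewed on DIV 5 and 9.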
# [15] = UKN5_HCS_SBAD2_cell_viability: Viability Assessment in the University of Konstanz (UKN) Leist Lab Neurite Outgrowth Assay in human iPSC-derived immature Dorsal Root Ganglia Neurons (UKN5) (AID 2284056)
# Procedure, shortened: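 iPSC-derived immature peripheral neurons (SBAD2) seeded on Matrigel with CHIR99021, SU5402 and DAPT, dosed 1 h later for 24 h. Viability from Hoechst H-33342 and calcein-AM live staining, high-content imaging; bidirectional fit versus DMSO.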
# [16] = UKN5_HCS_SBAD2_neurite_outgrowth: University of Konstanz (UKN) Leist Lab Neurite Outgrowth Assay in human iPSC-derived immature Dorsal Root Ganglia Neurons (UKN5) (AID 2284070); conditions: actives raise or lower the signal
# Procedure, shortened: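 Neurite outgrowth is quantified as calcein-AM-labelled neurite area in human iPSC-derived peripheral neurons treated for 24 h, starting 1 h after plating in medium with CHIR99021 (1.5 uM), SU5402 (5 uM) and DAPT (5 uM).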
# [17] = UKN2_HCS_IMR90_neural_migration: University of Konstanz (UKN) Leist Lab Neural Crest Cell Migration Assay in human induced IMR90 Pluripotent Stem Cells (UKN2) (AID 2284204); conditions: actives raise or lower the signal
# Procedure, shortened: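 Using a 96-well stopper format with PLO/laminin/fibronectin coating, neural crest cells from iPSC migrate in cytokine-supplemented N2-S medium; after 24 h, chemicals are applied for a further 24 h, then cells are imaged after dye staining.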
# [18] = UKN4_HCS_LUHMES_neurite_outgrowth: University of Konstanz (UKN) Leist Lab Neurite Outgrowth Assay in human LUHMES cells (UKN4) (AID 2284206); conditions: actives raise or lower the signal
# Procedure, shortened: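 Neurite area in dopaminergic-model LUHMES neurons is measured by high-content imaging of calcein-AM after 24 h treatment starting shortly after day-2 replating; Hoechst staining tracks viability.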
smiles,measurement,setting,value
O=C(O)C(F)(F)C(F)(F)C(F)(F)C(F)(F)C(F)(F)C(F)(F)F,outcome,[1],inactive
same,outcome,[2],inactive
same,outcome,[3],inactive
same,outcome,[4],inactive
same,outcome,[5],inactive
same,outcome,[6],inactive
same,outcome,[7],inactive
same,outcome,[8],inactive
same,outcome,[9],inactive
same,outcome,[10],inactive
CC(C)(c1ccccc1)c1ccc(O)c(C(C)(C)c2ccccc2)c1,AC50,DIO2 (gene 1734),91.9 µM (active)
same,AC50,DIO3 (gene 1735),17.3 µM (active)
same,outcome,[11],inactive
CCC(C)(C)c1ccc(O)c(C(C)(C)CC)c1,AC50,DIO2 (gene 1734),79 µM (active)
same,AC50,DIO3 (gene 1735),18.9 µM (active)
same,outcome,[11],inactive
CC(=O)[O][Hg][c]1ccccc1,AC50,[1],0.0117 µM (active)
same,AC50,[12],0.0108 µM (active)
same,AC50,[2],0.00963 µM (active)
same,AC50,[3],0.00958 µM (active)
same,AC50,[4],9.11 nM (active)
same,AC50,[5],0.0145 µM (active)
same,AC50,[6],0.0121 µM (active)
same,AC50,[7],0.0112 µM (active)
same,AC50,[8],0.0238 µM (active)
same,AC50,[9],0.0173 µM (active)
same,AC50,[13],0.0183 µM (active)
same,AC50,[14],0.022 µM (active)
same,outcome,[11],inactive
same,AC50,[10],0.0159 µM (active)
Cn1sc(Cl)cc1=O,AC50,[1],5.73 µM (active)
same,AC50,[12],5.1 µM (active)
same,AC50,[2],7.64 µM (active)
same,AC50,[3],7.54 µM (active)
same,AC50,[4],4450 nM (active)
same,AC50,[5],3.57 µM (active)
same,AC50,[6],7.62 µM (active)
same,AC50,[7],1.84 µM (active)
same,AC50,[8],3.51 µM (active)
same,AC50,[9],7.62 µM (active)
same,AC50,[13],4.61 µM (active)
same,AC50,[14],5.49 µM (active)
same,AC50,[10],4.5 µM (active)
Clc1ccc(COC(Cn2ccnc2)c2ccc(Cl)cc2Cl)cc1 (stereo not given),AC50,DIO2 (gene 1734),95.2 µM (active)
same,outcome,DIO3 (gene 1735),inactive
CC(C)(c1ccc(OCC2CO2)cc1)c1ccc(OCC2CO2)cc1 (stereo not given),AC50,DIO2 (gene 1734),3.76 µM (active)
same,AC50,DIO3 (gene 1735),3.62 µM (active)
CCOP(=S)(OCC)Oc1nc(Cl)c(Cl)cc1Cl,AC50,[1],17.1 µM (active)
same,outcome,[1],inactive
same,AC50,[12],23.2 µM (active) and 4.58 µM (active) and 21.5 µM (active)
same,outcome,[2],inactive
same,AC50,[3],15.2 µM (active) and 15 µM (active)
same,outcome,[3],inactive
same,AC50,[4],23 µM (active) and 3.97 µM (active)
same,outcome,[4],inactive
same,AC50,[5],23 µM (active) and 10 µM (active) and 23.1 µM (active)
same,AC50,[6],23 µM (active) and 15 µM (active) and 21.7 µM (active)
same,AC50,[7],22.7 µM (active)
same,outcome,[7],inactive
same,AC50,[8],22.1 µM (active) and 23.9 µM (active)
same,outcome,[8],inactive
same,AC50,[9],23.4 µM (active) and 20.2 µM (active)
same,outcome,[9],inactive
same,outcome,[15],inactive
same,AC50,[13],13.2 µM (active) and 13.7 µM (active) and 24.3 µM (active)
same,outcome,[16],inactive
same,AC50,[14],18.2 µM (active) and 22.5 µM (active) and 24 µM (active)
same,AC50,[10],23.5 µM (active) and 15 µM (active) and 20.4 µM (active)
same,outcome,[17],inactive
same,AC50,[18],218 µM (active)
O=C(O)C(Cl)(Cl)Cl,outcome,[11],inactive
C=CC(=O)OCCCCCC(C)C,AC50,DIO2 (gene 1734),21.1 µM (active)
same,AC50,DIO3 (gene 1735),35.4 µM (active)
CC(C)(C)CC(C)(C)c1ccc(O)cc1,AC50,DIO2 (gene 1734),105 µM (active)
same,AC50,DIO3 (gene 1735),82 µM (active)
same,outcome,[11],inactive
O=C(Nc1ccc2[nH]ccc2c1)c1cc2cc(F)ccc2n1Cc1cccc(F)c1,outcome,[11],inactive
ClC1(Cl)C2(Cl)C3(Cl)C4(Cl)C(Cl)(Cl)C5(Cl)C3(Cl)C1(Cl)C5(Cl)C24Cl (stereo not given),AC50,[1],2.64 µM (active)
same,AC50,[12],1.62 µM (active)
same,outcome,[2],inactive
same,AC50,[3],3.37 µM (active)
same,AC50,[4],888 nM (active)
same,AC50,[5],2.32 µM (active)
same,AC50,[6],2.35 µM (active)
same,AC50,[7],1.03 µM (active)
same,AC50,[8],2.68 µM (active)
same,AC50,[9],2.32 µM (active)
same,AC50,[13],1.92 µM (active)
same,AC50,[14],2.83 µM (active)
same,AC50,[10],2.41 µM (active)

# Source: PubChem BioAssay (EPA / NIEHS)
